DT40 TDP1 no CPT – qHTS for Inhibitors of human tyrosyl-DNA phosphodiesterase 1 (TDP1): qHTS in cells in absence of CPT. DT40 Tdp1-/- hTDP1 cells, no CPT, ATP luminescence, 48 h. Potency, µM (titrated, usually from 46.2 µM), for inactives: at the top dose activity change, negative = growth inhibition, usual class: inhibitors. 15% of 420,000 active; note: potency is the fitted concentration of half-maximal effect; nearly all actives have a fitted effect of over 55% in size
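Chicken DT40 Tdp1-/- cells stably complemented with human TDP1 were seeded at 400 cells/well with DMSO in place of 20 nM camptothecin. After compound pinning, cells grew at least 48 hr at 37 °C; viability read by CellTiter-Glo luminescence.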
HT1080NT lethal – kills 2HG-producing HT-1080-NT fibrosarcoma cells; HT-1080-NT fibrosarcoma viability, CellTiter-Glo ATP luminescence, 48 h; Potency, µM (highest dose often 46.1 µM), inactives show at the top dose activity, negative = less viability, actives largely listed as cytotoxic; 1.6% of 360,000 active; AID 686970;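 note: NT is the 2HG producing partner of a matched IDH1 knockdown line; potency is the fitted concentration of half-maximal effect; 0% = DMSO-treated cells and -100% = media-only wells without cells; nearly all actives have a fitted effect of over 55% in size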
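750 cells/well, RPMI + 5% FBS; 2 h settle, compound pin-transfer, 48 h at 37 degrees C. CellTiter-Glo 10 min RT, luminescence. Normalized to DMSO and media-only wells.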
HT1080 IDH1KD tx – toxicity to HT-1080 IDH1 knockdown cells (counter line) | HT-1080 IDH1 knockdown viability, ATP luminescence, 48 h | Potency, µM (titrated, usually from 46.1 µM), for the others: at the top dose activity, negative = toxicity, hits mostly cytotoxic | 2% of 360,000 active;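 note: potency is the fitted concentration of half-maximal effect; 0% = DMSO wells and -100% = cell-free medium wells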
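Assay cells: HT-1080 with IDH1 knockdown, 750 per well, RPMI/5% FBS. Exposure: 48 h at 37 °C following 2 h pre-incubation. Read: CellTiter-Glo luminescence; fitted concentration-response, curve class assigned.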
TDP1 cell CPT – DT40-hTDP1 cell growth loss with CPT | 12% of 420,000 active | chicken DT40 Tdp1-/-;hTDP1 cells + 20 nM CPT, ATP luminescence, 48 h | Potency, µM (top dose mostly 46.2 µM), without a hit: top-dose activity change, negative = growth inhibition, usual class: inhibitors | AID 686979; note: potency is the fitted concentration of half-maximal effect; nearly all actives have a fitted effect of over 55% in size
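Cell growth measured by CellTiter-Glo luminescence after a minimum 48 h, 37 C compound exposure with 20 nM CPT in Tdp1-knockout DT40 cells stably expressing hTDP1, seeded 400/well; qHTS titration format.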
IL1B secr inh – inflammasome signaling inhibition, IL-1 beta readout; 4.7% of 360,000 active; AID 743279; THP-1 LPS/ATP IL-1B secretion, AlphaLISA, 16 h; hits give low values; activity change, % at 57.5 µM; in the data active = activity change below about -50%; inconclusive = mostly about -30% to -49%
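THP-1 cells pretreated 1 hr with compounds (up to 57.5 uM final), then stimulated with LPS (250 ng/mL final) plus ATP (1.25 mM final); secreted IL-1B measured by AlphaLISA after 16 hr, decreased signal indicating inhibition.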
12-LOX inh – inhibitors of human 12S-lipoxygenase ALOX12. purified 12hLO, xylenol orange hydroperoxide absorbance. Potency, µM (titrated, usually from 108 µM), for the others: at the top dose activity change, negative = inhibition, most hits filed as inhibitors. 1.1% of 580,000 active. AID 1671190; note: potency is the fitted concentration of half-maximal effect
Target sequence (P18054 whole entry, looked up): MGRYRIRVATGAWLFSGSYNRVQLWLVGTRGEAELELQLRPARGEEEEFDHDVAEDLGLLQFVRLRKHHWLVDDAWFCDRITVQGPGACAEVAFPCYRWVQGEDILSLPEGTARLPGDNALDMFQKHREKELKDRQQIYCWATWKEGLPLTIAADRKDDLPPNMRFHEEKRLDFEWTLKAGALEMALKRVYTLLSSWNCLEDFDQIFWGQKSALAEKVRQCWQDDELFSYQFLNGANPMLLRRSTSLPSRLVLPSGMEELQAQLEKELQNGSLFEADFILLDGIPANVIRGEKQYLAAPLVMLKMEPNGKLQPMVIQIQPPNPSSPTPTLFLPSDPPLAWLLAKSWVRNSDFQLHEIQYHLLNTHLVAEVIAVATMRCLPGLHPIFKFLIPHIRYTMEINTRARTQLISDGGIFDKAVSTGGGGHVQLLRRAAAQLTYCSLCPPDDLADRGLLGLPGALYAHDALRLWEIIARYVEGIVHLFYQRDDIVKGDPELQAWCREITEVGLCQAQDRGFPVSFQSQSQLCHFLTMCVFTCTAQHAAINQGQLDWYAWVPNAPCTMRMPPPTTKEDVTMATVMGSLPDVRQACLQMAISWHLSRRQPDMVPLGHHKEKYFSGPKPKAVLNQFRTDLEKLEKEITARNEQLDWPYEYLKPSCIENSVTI
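Purified human 12hLO at 150 nM in 25 mM Hepes, 0.01% Triton X-100, pH 7.0, preincubated 15 min at room temperature with compound. Reaction started with 40 uM arachidonic acid, 30 min at room temperature. Hydroperoxide measured by Fe-xylenol orange, 573/405 nm absorbance ratio.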
* hit, by the source's call; [ ] = remark or other dose. Shown is part of a subset that was picked to be rich in hits. Unless noted, calls come from the whole dose curve; as a rule, active = well fitted curve in the direction sought with a large enough effect; inconclusive = small, poorly fitted or top-dose-only effect, or another doubt; inactive = no such curve, though single readings can be large; an effect the other way counts as inactive or inconclusive. Unless noted, % is set by controls: 0 for no effect and ±100 for the full control effect.

How did O=C(Nc1ccc(Cl)c(C(F)(F)F)c1)[C@@H]1CC=C[C@@H]2CCN(C3CCCCC3)C(=O)[C@@H]21 do in these assays?
DT40 TDP1 no CPT: 16µM*; HT1080NT lethal: 7%; HT1080 IDH1KD tx: 17%; TDP1 cell CPT: inconclusive; IL1B secr inh: 30; 12-LOX inh: 13%

Results for COc1cc(OC)cc(C2=Cc3ccc(OC)cc3C(CC(C)=O)N2c2ccc(C#CC3(O)CCCCC3)cc2)c1 (stereo unspecified) ?
DT40 TDP1 no CPT: 21µM*; HT1080NT lethal: -17%; HT1080 IDH1KD tx: -24%; TDP1 cell CPT: inconclusive; IL1B secr inh: -24; 12-LOX inh: inconclusive

Results for CC(=O)N(C)c1ccc(NC(=S)Nc2ccccc2)cc1 ?
DT40 TDP1 no CPT: -24%; HT1080NT lethal: -1%; HT1080 IDH1KD tx: 12%; TDP1 cell CPT: -14%; IL1B secr inh: -5; 12-LOX inh: -13%

How did CCCCCCn1c(=O)[nH]c2c(c1=O)CCC2 do in these assays?
DT40 TDP1 no CPT: 1%; HT1080NT lethal: -2%; HT1080 IDH1KD tx: -2%; TDP1 cell CPT: 11%; IL1B secr inh: -1; 12-LOX inh: -1%

Results for Cc1ccc(C(=O)Nc2ccccc2N2CCN(C(=O)C(C)C)CC2)cc1C ?
DT40 TDP1 no CPT: 13µM*; HT1080NT lethal: -22%; HT1080 IDH1KD tx: -23%; TDP1 cell CPT: inconclusive; IL1B secr inh: -22; 12-LOX inh: -34%

Results for COc1ccccc1NC(=O)CSc1nnc(COc2ccc(Cl)cc2)n1Cc1ccco1 ?
DT40 TDP1 no CPT: 15µM*; HT1080NT lethal: inconclusive; HT1080 IDH1KD tx: -27%; TDP1 cell CPT: 21µM*; IL1B secr inh: inconclusive; 12-LOX inh: -7%

How did Cc1ccc(C)c(OC2=NS(=O)(=O)c3ccccc32)c1 do in these assays?
DT40 TDP1 no CPT: 21µM*; HT1080NT lethal: 14%; HT1080 IDH1KD tx: 9%; TDP1 cell CPT: 18µM*; IL1B secr inh: 3; 12-LOX inh: inconclusive

How did COc1ccc(C(=O)Nc2ccc([C@H]3OCC(=O)N(CCN)[C@@H]3CO)cc2)cc1 do in these assays?
12-LOX inh: -26%[176 µM]

How did CCOC(=O)c1ccccc1NC(=O)CSc1nc2ncccc2o1 do in these assays?
DT40 TDP1 no CPT: -21%; TDP1 cell CPT: 4%; 12-LOX inh: -1%

Results for CCn1c2ccccc2c2cc(CN3CCN(S(=O)(=O)Cc4ccccc4)CC3)ccc21 ?
DT40 TDP1 no CPT: 15µM*; HT1080NT lethal: -18%; HT1080 IDH1KD tx: -11%; TDP1 cell CPT: inconclusive; IL1B secr inh: 34; 12-LOX inh: inconclusive

What do the screens show for `O=C(CC1CCCCC1)N1CCCC(c2nc(-c3ccc(S(=O)(=O)N4CCCC4)cc3)no2)C1` (stereo unspecified)?
DT40 TDP1 no CPT: 16µM*; HT1080NT lethal: inconclusive; HT1080 IDH1KD tx: -15%; TDP1 cell CPT: 23µM*; IL1B secr inh: -77*; 12-LOX inh: inconclusive

What do the screens show for `CCC(CNc1nc(CCN)nc2ccccc12)N(C)CC` (stereo unspecified)?
12-LOX inh: 30%

Results for CCC(c1cccs1)N1C(=O)[C@H]2CN(S(=O)(=O)c3cccnc3)C[C@H]2C1=O (stereo partly specified) ?
12-LOX inh: 18%

How did O=C(CN1CCC(n2nnc3cc(F)ccc32)CC1)NC1CC1 do in these assays?
DT40 TDP1 no CPT: -3%; HT1080NT lethal: 9%; HT1080 IDH1KD tx: 13%; TDP1 cell CPT: 12%; IL1B secr inh: 2; 12-LOX inh: 0%

Results for CC1(C(=O)NS(=O)(=O)C2CC2)CCCN(C(=O)Cc2ccc3ccccc3c2)C1 (stereo unspecified) ?
DT40 TDP1 no CPT: 10µM*; HT1080NT lethal: inconclusive; HT1080 IDH1KD tx: 2%; TDP1 cell CPT: 9.2µM*; IL1B secr inh: 25; 12-LOX inh: 9%

What do the screens show for `Cc1[nH]n(-c2ccccc2)c(=O)c1/C=N/NC(=O)COc1ccccc1[N+](=O)[O-]`?
DT40 TDP1 no CPT: 4.6µM*; HT1080NT lethal: inconclusive; HT1080 IDH1KD tx: inconclusive; TDP1 cell CPT: 5.8µM*; IL1B secr inh: 209; 12-LOX inh: inconclusive

How did Cc1ccc(-n2ncc(C(=O)NCCN3CCOCC3)c2C2CCN(C(=O)OC(C)(C)C)CC2)c(C)c1 do in these assays?
DT40 TDP1 no CPT: inconclusive; TDP1 cell CPT: 0%; 12-LOX inh: -17%

How did Cc1ccc(-c2nc3c(c(SCC(=O)N4CCOCC4)n2)Cc2c(CO)cnc(C)c2O3)cc1 do in these assays?
DT40 TDP1 no CPT: 10µM*; HT1080NT lethal: 3%; HT1080 IDH1KD tx: -1%; TDP1 cell CPT: 23µM*; IL1B secr inh: 5; 12-LOX inh: 0%

Results for Cc1cccc(/C=N/NC(=O)c2cc(-c3cccnc3)nc3ccccc23)c1 ?
DT40 TDP1 no CPT: -3%; HT1080NT lethal: 10%; HT1080 IDH1KD tx: 20%; TDP1 cell CPT: 0%; IL1B secr inh: 47; 12-LOX inh: -9%

Results for Cc1ccc(C(=O)N/C(=C\c2ccc(-c3ccc(Cl)cc3)o2)C(=O)NCCCN(C)C)cc1 ?
DT40 TDP1 no CPT: 12µM*; HT1080NT lethal: 29µM*; HT1080 IDH1KD tx: 13µM*; TDP1 cell CPT: 12µM*; IL1B secr inh: -67*; 12-LOX inh: -28%

How did O=C(c1cc(C2CC2)nn1-c1ccccc1)N1CCN(Cc2ccccc2F)CC1 do in these assays?
DT40 TDP1 no CPT: 23µM*; HT1080NT lethal: -10%; HT1080 IDH1KD tx: -18%; TDP1 cell CPT: 16µM*; IL1B secr inh: inconclusive; 12-LOX inh: 9%

What do the screens show for `CC(C)NC(=O)N(C)C[C@@H]1OCCCC[C@@H](C)Oc2ccc(NC(=O)Nc3ccc(F)cc3)cc2C(=O)N([C@H](C)CO)C[C@@H]1C`?
DT40 TDP1 no CPT: -2%; HT1080NT lethal: -5%; HT1080 IDH1KD tx: -4%; TDP1 cell CPT: -17%; IL1B secr inh: -9; 12-LOX inh: -22%

How did CN(Cc1ccc2c(c1)OCO2)c1nc(-c2cccnc2)nc2ccccc12 do in these assays?
12-LOX inh: -10%

Results for COc1cc(Cl)c(C)cc1NC(=O)c1ccccc1NC(=O)CN1CCOCC1 ?
DT40 TDP1 no CPT: 4.6µM*; HT1080NT lethal: 16%; HT1080 IDH1KD tx: 12%; TDP1 cell CPT: 2.6µM*; IL1B secr inh: 22; 12-LOX inh: 15%

How did CC1(C(=O)NCc2ccc(C(F)(F)F)cc2)CCN1Cc1ccc(-c2ccccc2)o1 (stereo unspecified) do in these assays?
DT40 TDP1 no CPT: inconclusive; HT1080NT lethal: inconclusive; HT1080 IDH1KD tx: inconclusive; TDP1 cell CPT: inconclusive; IL1B secr inh: -54*; 12-LOX inh: inconclusive

How did c1cncc(-c2nnc3n2CCN(Cc2cncs2)C3)c1 do in these assays?
12-LOX inh: 81%[176 µM]

How did CN1C(=O)c2cccc3c(S(N)(=O)=O)ccc1c23 do in these assays?
DT40 TDP1 no CPT: -3%; HT1080NT lethal: -2%; HT1080 IDH1KD tx: -1%; TDP1 cell CPT: -27%; IL1B secr inh: -88*; 12-LOX inh: 0%

Results for COc1cc(COC(=O)c2cc(OC)c(OC)c(OC)c2)cc(Cl)c1OC(F)F ?
12-LOX inh: 7%

Screening data as filed in PubChem BioAssay.
